Consider 1 compound from the supplement of paper PMC11732987, “Enantioselective OTUD7B fragment discovery through chemoproteomics screening and high-throughput optimisation” (Communications Chemistry, 2025).

Test in all cases: log2 ratio of Biotin-Ahx-Ub-VS probe labelling (fragment/DMSO); higher = less target engagement (more negative = stronger competition), active = hit call of the paper (q ≤ 0.05, log2 ratio ≤ -1)
Holding throughout (settings): compound concentration: 200 uM; treatment time: 3 h

One experiment has as its target T1, OTUD6B (UniProt Q8N6M0).
T1 sequence (whole entry): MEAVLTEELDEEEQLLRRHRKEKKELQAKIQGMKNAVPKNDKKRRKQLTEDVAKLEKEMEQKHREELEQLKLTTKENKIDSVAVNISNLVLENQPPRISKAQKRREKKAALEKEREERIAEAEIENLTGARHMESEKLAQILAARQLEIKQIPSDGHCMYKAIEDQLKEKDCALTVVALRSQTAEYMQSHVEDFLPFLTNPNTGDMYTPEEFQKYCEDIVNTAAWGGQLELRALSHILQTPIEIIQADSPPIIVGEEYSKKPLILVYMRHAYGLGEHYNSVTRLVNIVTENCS
Put shortly:
(§1)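 Global-median-normalised Spectronaut label-free quantities were compared by unpaired t-test, and values are average log2 ratios of fragment over vehicle. Only proteins with ≥2 unique peptides were used. HEK293T lysate (495 µg per sample) was treated in triplicate with fragment at 200 µM or vehicle for 3 h and then with Biotin-Ahx-Ub-VS at 0.5 µM final for 1 h. Labelled DUBs were then NeutrAvidin-enriched, digested with LysC and trypsin, and run by diaPASEF LC-MS/MS.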

The target of the next experiment is T2, OTUD7B (UniProt Q6GQQ9).
T2 sequence (whole entry): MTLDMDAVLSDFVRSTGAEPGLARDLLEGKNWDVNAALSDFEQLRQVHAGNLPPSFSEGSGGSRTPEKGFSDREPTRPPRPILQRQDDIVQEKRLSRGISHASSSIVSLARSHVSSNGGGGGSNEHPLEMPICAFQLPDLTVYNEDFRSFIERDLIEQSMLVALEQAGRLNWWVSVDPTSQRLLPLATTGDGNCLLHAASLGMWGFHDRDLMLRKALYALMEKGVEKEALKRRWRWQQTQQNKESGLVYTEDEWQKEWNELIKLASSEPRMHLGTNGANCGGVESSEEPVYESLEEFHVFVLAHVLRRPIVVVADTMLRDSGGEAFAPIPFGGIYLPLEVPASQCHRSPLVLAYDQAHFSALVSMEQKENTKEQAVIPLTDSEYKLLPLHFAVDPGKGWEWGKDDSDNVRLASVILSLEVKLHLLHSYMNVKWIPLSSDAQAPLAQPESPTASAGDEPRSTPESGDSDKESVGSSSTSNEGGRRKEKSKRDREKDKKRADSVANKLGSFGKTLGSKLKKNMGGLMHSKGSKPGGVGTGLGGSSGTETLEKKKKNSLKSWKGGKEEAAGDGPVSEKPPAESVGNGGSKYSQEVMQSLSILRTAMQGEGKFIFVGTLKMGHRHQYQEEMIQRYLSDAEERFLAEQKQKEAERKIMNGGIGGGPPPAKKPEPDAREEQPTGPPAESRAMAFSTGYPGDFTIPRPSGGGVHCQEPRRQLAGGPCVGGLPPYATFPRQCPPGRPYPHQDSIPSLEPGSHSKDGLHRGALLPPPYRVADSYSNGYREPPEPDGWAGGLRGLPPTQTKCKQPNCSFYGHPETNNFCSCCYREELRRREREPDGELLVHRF
An outline of the steps:
as §1

The next experiment concerns the target PRPF8 (UniProt Q6P2Q9). Put shortly:
as §1

The target of another experiment is T3, PSMD7 (UniProt P51665).
T3 sequence (whole entry): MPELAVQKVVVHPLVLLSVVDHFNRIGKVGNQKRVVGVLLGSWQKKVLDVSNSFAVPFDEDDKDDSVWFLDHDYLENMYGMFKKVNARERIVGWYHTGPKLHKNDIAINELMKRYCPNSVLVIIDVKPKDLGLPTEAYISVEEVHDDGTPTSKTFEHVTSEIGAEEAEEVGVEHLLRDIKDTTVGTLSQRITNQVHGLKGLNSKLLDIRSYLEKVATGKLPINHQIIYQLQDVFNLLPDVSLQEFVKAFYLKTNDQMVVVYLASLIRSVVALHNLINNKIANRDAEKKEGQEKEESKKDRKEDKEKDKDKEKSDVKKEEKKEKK
An outline of the steps: as §1

The next experiment concerns the target UCHL1 (UniProt P09936). An outline of the steps: as §1
The target in the next experiment is T4, UCHL3 (UniProt P15374).
T4 sequence (whole entry): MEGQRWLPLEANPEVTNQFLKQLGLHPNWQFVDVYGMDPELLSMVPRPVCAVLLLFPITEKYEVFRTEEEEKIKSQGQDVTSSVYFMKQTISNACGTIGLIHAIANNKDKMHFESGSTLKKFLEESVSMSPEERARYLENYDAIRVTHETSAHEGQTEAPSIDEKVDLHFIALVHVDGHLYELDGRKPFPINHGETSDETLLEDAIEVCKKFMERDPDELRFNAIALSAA
An outline of the steps: as §1

The target in a further experiment is T5, UCHL5 (UniProt Q9Y5K5).
T5 sequence (whole entry): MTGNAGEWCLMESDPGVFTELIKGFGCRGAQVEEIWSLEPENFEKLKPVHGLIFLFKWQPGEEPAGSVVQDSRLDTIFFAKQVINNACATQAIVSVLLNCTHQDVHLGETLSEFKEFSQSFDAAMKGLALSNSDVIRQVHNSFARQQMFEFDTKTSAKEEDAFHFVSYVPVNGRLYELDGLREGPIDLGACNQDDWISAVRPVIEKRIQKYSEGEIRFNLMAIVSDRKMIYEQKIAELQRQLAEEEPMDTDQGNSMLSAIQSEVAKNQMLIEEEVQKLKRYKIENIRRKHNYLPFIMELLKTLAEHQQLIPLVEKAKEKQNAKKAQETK
Put shortly: as §1

In a further experiment the target is USP10 (UniProt Q14694). An outline of the steps: as §1
For another experiment, the target named is T6, USP15 (UniProt Q9Y4E8).
T6 sequence (whole entry): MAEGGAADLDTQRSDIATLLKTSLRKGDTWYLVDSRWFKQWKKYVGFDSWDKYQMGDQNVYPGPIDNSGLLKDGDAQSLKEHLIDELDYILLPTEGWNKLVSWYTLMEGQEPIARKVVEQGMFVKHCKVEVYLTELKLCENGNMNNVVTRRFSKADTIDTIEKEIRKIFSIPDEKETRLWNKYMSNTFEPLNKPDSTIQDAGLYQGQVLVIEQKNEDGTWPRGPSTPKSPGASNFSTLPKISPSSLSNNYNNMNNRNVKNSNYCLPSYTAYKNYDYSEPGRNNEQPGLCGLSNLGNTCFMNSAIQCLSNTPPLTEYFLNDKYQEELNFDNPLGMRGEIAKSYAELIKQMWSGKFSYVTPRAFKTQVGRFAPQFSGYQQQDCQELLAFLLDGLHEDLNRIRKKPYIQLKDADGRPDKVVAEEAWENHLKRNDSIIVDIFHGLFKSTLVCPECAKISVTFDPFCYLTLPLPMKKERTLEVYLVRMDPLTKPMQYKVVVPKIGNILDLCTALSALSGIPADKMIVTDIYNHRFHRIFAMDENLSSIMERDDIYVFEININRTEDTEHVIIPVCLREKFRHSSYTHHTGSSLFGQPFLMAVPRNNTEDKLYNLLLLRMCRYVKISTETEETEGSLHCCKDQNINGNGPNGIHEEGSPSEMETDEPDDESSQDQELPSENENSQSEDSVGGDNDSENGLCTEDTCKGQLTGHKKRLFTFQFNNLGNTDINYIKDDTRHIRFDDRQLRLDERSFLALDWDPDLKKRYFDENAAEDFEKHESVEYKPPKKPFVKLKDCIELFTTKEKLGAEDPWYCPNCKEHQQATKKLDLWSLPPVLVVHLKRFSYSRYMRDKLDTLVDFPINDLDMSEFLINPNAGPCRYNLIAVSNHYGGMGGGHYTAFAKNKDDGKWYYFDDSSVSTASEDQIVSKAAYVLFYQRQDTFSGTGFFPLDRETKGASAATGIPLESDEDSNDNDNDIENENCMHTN
An outline of the steps:
as §1

Molecules are shown by their SMILES. A number with no mark means an inactive call.

Chain of USP10 (Q14694 whole entry): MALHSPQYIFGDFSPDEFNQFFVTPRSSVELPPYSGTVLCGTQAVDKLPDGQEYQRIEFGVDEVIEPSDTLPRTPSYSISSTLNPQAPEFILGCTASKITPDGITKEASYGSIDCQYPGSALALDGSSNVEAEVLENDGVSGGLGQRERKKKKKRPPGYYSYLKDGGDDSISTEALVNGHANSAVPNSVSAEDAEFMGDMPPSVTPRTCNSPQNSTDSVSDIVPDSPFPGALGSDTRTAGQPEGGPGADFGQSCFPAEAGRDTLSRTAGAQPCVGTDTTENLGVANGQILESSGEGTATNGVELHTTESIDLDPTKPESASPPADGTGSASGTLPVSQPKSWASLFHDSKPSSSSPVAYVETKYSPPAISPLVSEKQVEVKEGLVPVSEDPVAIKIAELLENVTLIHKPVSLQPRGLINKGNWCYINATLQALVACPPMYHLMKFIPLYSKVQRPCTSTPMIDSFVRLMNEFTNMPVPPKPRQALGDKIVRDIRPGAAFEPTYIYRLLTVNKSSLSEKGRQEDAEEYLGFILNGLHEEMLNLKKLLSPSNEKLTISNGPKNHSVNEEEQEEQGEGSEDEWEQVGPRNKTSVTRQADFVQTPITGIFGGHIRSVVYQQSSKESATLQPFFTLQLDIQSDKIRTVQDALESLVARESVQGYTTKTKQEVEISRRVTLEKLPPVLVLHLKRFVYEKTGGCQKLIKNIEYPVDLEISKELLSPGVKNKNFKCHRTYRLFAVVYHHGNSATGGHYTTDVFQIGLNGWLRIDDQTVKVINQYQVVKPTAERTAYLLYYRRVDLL
Chain of UCHL1 (P09936 whole entry, looked up): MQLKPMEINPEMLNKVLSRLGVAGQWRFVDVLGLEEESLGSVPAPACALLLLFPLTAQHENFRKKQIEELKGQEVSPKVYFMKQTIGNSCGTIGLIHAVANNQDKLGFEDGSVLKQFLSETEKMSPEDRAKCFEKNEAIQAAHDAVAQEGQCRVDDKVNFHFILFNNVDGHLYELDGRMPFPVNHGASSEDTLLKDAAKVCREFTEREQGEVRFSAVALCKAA

Consider `Cc1nc(CNC(=O)CCl)c2ccccn12.Cl`, for which the “log2 ratio of Biotin-Ahx-Ub-VS probe labelling” value was -0.000255 in the experiment with OTUD6B; -0.458 in the experiment with OTUD7B; -0.14 in the experiment with PRPF8; -0.132 with PSMD7; -1.12 (active) with UCHL1; -0.319 with UCHL3. Further, the “log2 ratio of Biotin-Ahx-Ub-VS probe labelling” value is -0.224 with UCHL5, -0.121 with USP10 and -0.398 with USP15.
